High-throughput results: PubChem, Broad Institute
Only a sample is shown.
aSyn UTR act: Activators via SNCA 5'UTR binding, MLPCN; alpha-synuclein 5'UTR reporter, activators screen; activity score, % (tested at 7.5 µM), hits read low; 300,000 compounds, 7.1% hits; in the data active = activity score below about -60%
* = called active by the depositor.

SMILES	aSyn UTR act
C1=Nc2ccccc2CN1c1ccccc1	-119.6*
O=[N+]([O-])c1ccc(O)c(-c2cc(C(F)(F)F)nc(-c3ccccc3)n2)c1	90.1
O=C(Nc1ccc(NC(=O)c2cccs2)cc1)c1ccccc1	-140.4*
COc1ccccc1Oc1ccc(N/C=C/C(=O)c2ccc(C)o2)cc1	-88.7*
COc1nccnc1NS(=O)(=O)c1ccc(NCc2cc(Br)ccc2O)cc1	-83.1*
COc1cc(CO)ccc1OCC(=O)Nc1ccc(Br)cc1	-85.6*
Cn1cc(SCC(=O)Nc2ccc3c(c2)OCCO3)c2ccccc21	-77.8*
CC(C)c1ccc(N2C=Nc3ccc(C(C)C)cc3C2)cc1	-63.1*
COc1cc(/C=C2\C(=O)N(CCC#N)N=C2C)ccc1OCC(=O)Nc1ccccc1	-163.7*
COc1ccc(N2C(=O)c3ccccc3NC2c2ccc(OC)c(Cn3cc([N+](=O)[O-])cn3)c2)cc1 (stereo not drawn)	-87.3*
Cc1cc2oc(=O)cc(COC(=O)c3n[nH]c4ccccc34)c2cc1C	-133.6*
O=C(OCc1ccccc1)c1ccc2c(c1)-c1ccccc1C2=O	-194.1*
COc1ccc(-c2cnnc(N/N=C/c3ccc(O)c(OC)c3)n2)cc1	-95.1*
Cc1ccc(C2NC(=O)c3c(sc(C)c3C)N2)c(O)c1 (stereo not drawn)	-233.6*
CCC(=O)Nc1ccc2c(c1)ncn2-c1ccccc1	-75.0*
CCOC(=O)c1cnn(-c2cc(Oc3ccccc3)ncn2)c1N	-101.3*
O=C(CSc1nnc(-c2ccccn2)o1)Nc1cccc(Cl)c1	-194.0*
CC(C)c1ccc(NC(=O)c2ccc(NS(C)(=O)=O)cc2)cc1	-75.8*
COc1ccc(NC(=O)c2ccc(OC(F)F)cc2)cc1Cl	-167.5*
COc1cc(/C=N/NC(=O)c2ccncc2)ccc1OCC(=O)Nc1ccccc1	-100.2*
O=C(Nc1ccccc1)C1COc2ccccc2O1 (stereo not drawn)	-81.9*
COc1ccc(-c2cnnc(N/N=C/c3ccc(O)c(O)c3)n2)cc1	-90.2*
O=C(OCC(=O)N1CCN(c2ccccc2)CC1)c1ccccc1[N+](=O)[O-]	-141.2*
Oc1cccc(/C=N/Nc2ncnc3c2ncn3Cc2ccccc2)c1	-76.9*
O=C(NCc1csc(-c2cccs2)n1)c1ccsc1	-112.0*
SMILES	aSyn UTR act
CC(=O)c1cc(C#N)c(SCc2ccccc2C#N)nc1C	-97.1*
CN(C)c1ccc(/C=C2\CCCc3c2nc2ccccc2c3C(=O)O)cc1	-120.6*
CC(=O)Nc1ccc(S(=O)(=O)c2ccc([N+](=O)[O-])cc2)cc1	-72.2*
CC(C)(C)c1ccc(C(=O)NC(=S)N2CCOCC2)cc1	-101.9*
CSc1ccccc1NC(=O)c1ccc(CN2CCOCC2)cc1	-96.7*
O=C(Nc1ccccc1)c1cccc(N2CCCC2=O)c1	-116.7*
Cc1ccc(CC(=O)NCc2ccc(Cl)cc2)cc1	-75.7*
O=C(N/N=C/c1ccc2c(c1)OCO2)c1cccs1	-134.6*
CC1(C)Oc2ccc(NC(=O)c3ccco3)cc2O1	-168.1*
Cc1cccc(-c2ncc(S(=O)(=O)C(C)(C)C)c(N)n2)c1	-84.0*
CCN(CC)S(=O)(=O)c1ccc(C)c(C(=O)Oc2cccc(-c3cnc4ccccc4n3)c2)c1	-178.0*
CCOC(=O)N1CCC(NC(=O)c2ccc3c(c2)sc2nc(-c4ccc(OC)cc4)cn23)CC1	-98.2*
CCOC(=O)C1CCN(C(=O)c2c(C)oc3c2C(=O)c2ccccc2C3=O)CC1	72.1
C/C(CC(=O)Nc1ccccn1)=N\NC(=O)c1ccc2ccccc2c1	-64.4*
S=C(c1ccc(-c2cccc(Cl)c2)o1)N1CCCCC1	-110.8*
N=c1n(CCN2CCOCC2)c2ccccc2n1CC(=O)c1ccc(Cl)c(Cl)c1	-66.0*
CC(=Nc1cc(C(=O)c2ccccc2)ccc1N)C1=C(O)CC(C)(C)CC1=O	-76.4*
CCC(C)NC(=O)c1cc(Cl)c(NC(=O)C2=C(C)OCCS2)cc1OC (stereo not drawn)	-62.5*
Nc1ccc2nc3c(=O)n(C4CCCCC4)c(=O)[nH]c3nc2c1	-130.2*
C/C(=C\C(=O)c1ccccc1)NCc1ccc(F)cc1	-64.2*
O=C(O)c1ccc(-c2noc(-c3cccc(F)c3)n2)cc1	-96.0*
O=C1CCCc2nc(N3CCN(C(=O)c4ccco4)CC3)ncc21	-93.0*
C/C(CC(=O)Nc1ccccn1)=N\NC(=O)c1ccccc1O	71.0
Cc1ccccc1OCC(=O)N/N=C/c1ccc([N+](=O)[O-])o1	-68.4*
CSc1nsc(SCC(=O)Nc2ccc(F)cc2F)n1	-100.8*
SMILES	aSyn UTR act
Cc1ccccc1Nc1nc(N)nc(CSc2nnnn2C)n1	-109.3*
COC(=O)c1[nH]c2ccc(Br)cc2c1NC(=O)CN1CCN(C2CCCCC2)CC1	75.1
Cn1nccc1C(=O)N/N=C/c1ccccc1[N+](=O)[O-]	-89.2*
CCN(CC)c1ccc(/C=N/n2nnnc2N)c(O)c1	-88.7*
Nc1ccc(Cc2nc3c(ccc4ccccc43)[nH]2)cc1	-171.2*
N#Cc1c(NC(=O)c2ccncc2)sc2c1CCC2	-66.4*
O=c1cc(-c2ccc(F)cc2)oc2ccccc12	-96.9*
COc1ccc(C(=O)Nc2ccc(Cl)cn2)cc1Cl	-181.5*
COc1cccc(CN2C(=O)C3(C(C#N)=C(N)OC4=C3C(=O)CCC4)c3ccccc32)c1 (stereo not drawn)	62.7
COc1ccc(/C=N/NC(=O)c2cccs2)c2ccccc12	-61.6*
CCN(CC(=O)Nc1ccccc1C(F)(F)F)C(=O)c1oc2ccc(OC)cc2c1C	-64.7*
CC(=O)c1cc(C#N)c(SCC(=O)OC(C)(C)C)nc1C	-115.6*
COc1cc2c(cc1OC)C(c1ccc(Br)cc1)NCC2 (stereo not drawn)	63.3
CCCc1cc(=O)[nH]c(-n2[nH]c3c(c2=O)CCCC3)n1	55.9
C/C=C/c1ccc(OCC(=O)Nc2ccncc2)c(OC)c1	-72.0*
O=C(Nc1ccc2c(c1)CCC2)c1ccccc1Br	-128.6*
Cc1cccc(NC(=O)c2cc3cc([N+](=O)[O-])ccc3s2)n1	-85.0*
COc1ccc(CNc2ccc(C)c(C)c2)cc1	-71.7*
CC(C)(C)c1cnnn1-c1ccc(NC(=O)c2ccc3c(c2)OCO3)cc1	-86.2*
Cc1ccc(C(=O)N(CCN2CCCCC2)CC2CCCN(C3CCCC3)C2)s1 (stereo not drawn)	-76.6*
COc1ccc(C(=O)NC2=Nc3ccccc3N=C(C)C2c2ccccc2)cc1 (stereo not drawn)	-227.6*
CCc1ccc(N2Cc3ccccc3C2)cc1	-150.6*
O=C(/C=C/c1ccc(Br)cc1)NC(=O)c1ccccc1O	-161.5*
Cc1nc(N)sc1-c1csc(Nc2ncccn2)n1	-136.5*
COc1ccc(-c2nnc(-c3cccnc3)o2)cc1	-111.5*
SMILES	aSyn UTR act
CCN(CC)CC(=O)Nc1ccc(C)cc1Br	-76.7*
COC(=O)N/N=C/c1ccc(Oc2ccccc2)cc1	-69.2*
CCc1ccc(NC(=O)c2cc(CC(C)C)on2)cc1	-120.5*
O=C(NCC1OCCc2ccccc21)c1ccc(NC(=O)c2ccc(Cl)cc2)cc1 (stereo not drawn)	79.4
O=C(NCCCCCCNC(=O)c1ccc(Br)s1)c1ccc(Br)s1	-108.3*
CCCN1CCC(=O)N([C@H](CSc2ccc(OC)cc2)CC(C)C)CC1	-113.5*
CCC(=O)Oc1ccc(-c2cnc3ccccc3n2)cc1	-99.3*
Clc1ccc(-c2csc(N/N=C/c3ccco3)n2)cc1	-156.1*
Cc1cc(C(=O)N/N=C2\CC(=O)c3ccccc32)c(C)n1-c1ccccc1	-111.6*
COc1cccc(Nc2nc3ccc(OC)cc3s2)c1	-168.2*
CCCCOC(=O)Nc1ccc(C(C)C)cc1	-276.1*
O=C(COC(=O)c1ccccc1Nc1ccc(SC(F)F)cc1)NC1CC1	-100.4*
COc1ccc(NC(=O)Nc2nccs2)cc1	-93.9*
c1ccc(Sc2cnc3ccccc3n2)cc1	-168.6*
